A selection: hits, their analogues and other compounds. The true share with any hit is near 3.6%.
mHTT CaM bind: disrupts binding of mutant huntingtin to calmodulin; inhibition, % at 15 µM; AlphaScreen His-mHTT/GST-CaM binding, luminescence; P42858; 3.6% of 190,000 active
Target sequence (P42858 whole entry, looked up, change not shown): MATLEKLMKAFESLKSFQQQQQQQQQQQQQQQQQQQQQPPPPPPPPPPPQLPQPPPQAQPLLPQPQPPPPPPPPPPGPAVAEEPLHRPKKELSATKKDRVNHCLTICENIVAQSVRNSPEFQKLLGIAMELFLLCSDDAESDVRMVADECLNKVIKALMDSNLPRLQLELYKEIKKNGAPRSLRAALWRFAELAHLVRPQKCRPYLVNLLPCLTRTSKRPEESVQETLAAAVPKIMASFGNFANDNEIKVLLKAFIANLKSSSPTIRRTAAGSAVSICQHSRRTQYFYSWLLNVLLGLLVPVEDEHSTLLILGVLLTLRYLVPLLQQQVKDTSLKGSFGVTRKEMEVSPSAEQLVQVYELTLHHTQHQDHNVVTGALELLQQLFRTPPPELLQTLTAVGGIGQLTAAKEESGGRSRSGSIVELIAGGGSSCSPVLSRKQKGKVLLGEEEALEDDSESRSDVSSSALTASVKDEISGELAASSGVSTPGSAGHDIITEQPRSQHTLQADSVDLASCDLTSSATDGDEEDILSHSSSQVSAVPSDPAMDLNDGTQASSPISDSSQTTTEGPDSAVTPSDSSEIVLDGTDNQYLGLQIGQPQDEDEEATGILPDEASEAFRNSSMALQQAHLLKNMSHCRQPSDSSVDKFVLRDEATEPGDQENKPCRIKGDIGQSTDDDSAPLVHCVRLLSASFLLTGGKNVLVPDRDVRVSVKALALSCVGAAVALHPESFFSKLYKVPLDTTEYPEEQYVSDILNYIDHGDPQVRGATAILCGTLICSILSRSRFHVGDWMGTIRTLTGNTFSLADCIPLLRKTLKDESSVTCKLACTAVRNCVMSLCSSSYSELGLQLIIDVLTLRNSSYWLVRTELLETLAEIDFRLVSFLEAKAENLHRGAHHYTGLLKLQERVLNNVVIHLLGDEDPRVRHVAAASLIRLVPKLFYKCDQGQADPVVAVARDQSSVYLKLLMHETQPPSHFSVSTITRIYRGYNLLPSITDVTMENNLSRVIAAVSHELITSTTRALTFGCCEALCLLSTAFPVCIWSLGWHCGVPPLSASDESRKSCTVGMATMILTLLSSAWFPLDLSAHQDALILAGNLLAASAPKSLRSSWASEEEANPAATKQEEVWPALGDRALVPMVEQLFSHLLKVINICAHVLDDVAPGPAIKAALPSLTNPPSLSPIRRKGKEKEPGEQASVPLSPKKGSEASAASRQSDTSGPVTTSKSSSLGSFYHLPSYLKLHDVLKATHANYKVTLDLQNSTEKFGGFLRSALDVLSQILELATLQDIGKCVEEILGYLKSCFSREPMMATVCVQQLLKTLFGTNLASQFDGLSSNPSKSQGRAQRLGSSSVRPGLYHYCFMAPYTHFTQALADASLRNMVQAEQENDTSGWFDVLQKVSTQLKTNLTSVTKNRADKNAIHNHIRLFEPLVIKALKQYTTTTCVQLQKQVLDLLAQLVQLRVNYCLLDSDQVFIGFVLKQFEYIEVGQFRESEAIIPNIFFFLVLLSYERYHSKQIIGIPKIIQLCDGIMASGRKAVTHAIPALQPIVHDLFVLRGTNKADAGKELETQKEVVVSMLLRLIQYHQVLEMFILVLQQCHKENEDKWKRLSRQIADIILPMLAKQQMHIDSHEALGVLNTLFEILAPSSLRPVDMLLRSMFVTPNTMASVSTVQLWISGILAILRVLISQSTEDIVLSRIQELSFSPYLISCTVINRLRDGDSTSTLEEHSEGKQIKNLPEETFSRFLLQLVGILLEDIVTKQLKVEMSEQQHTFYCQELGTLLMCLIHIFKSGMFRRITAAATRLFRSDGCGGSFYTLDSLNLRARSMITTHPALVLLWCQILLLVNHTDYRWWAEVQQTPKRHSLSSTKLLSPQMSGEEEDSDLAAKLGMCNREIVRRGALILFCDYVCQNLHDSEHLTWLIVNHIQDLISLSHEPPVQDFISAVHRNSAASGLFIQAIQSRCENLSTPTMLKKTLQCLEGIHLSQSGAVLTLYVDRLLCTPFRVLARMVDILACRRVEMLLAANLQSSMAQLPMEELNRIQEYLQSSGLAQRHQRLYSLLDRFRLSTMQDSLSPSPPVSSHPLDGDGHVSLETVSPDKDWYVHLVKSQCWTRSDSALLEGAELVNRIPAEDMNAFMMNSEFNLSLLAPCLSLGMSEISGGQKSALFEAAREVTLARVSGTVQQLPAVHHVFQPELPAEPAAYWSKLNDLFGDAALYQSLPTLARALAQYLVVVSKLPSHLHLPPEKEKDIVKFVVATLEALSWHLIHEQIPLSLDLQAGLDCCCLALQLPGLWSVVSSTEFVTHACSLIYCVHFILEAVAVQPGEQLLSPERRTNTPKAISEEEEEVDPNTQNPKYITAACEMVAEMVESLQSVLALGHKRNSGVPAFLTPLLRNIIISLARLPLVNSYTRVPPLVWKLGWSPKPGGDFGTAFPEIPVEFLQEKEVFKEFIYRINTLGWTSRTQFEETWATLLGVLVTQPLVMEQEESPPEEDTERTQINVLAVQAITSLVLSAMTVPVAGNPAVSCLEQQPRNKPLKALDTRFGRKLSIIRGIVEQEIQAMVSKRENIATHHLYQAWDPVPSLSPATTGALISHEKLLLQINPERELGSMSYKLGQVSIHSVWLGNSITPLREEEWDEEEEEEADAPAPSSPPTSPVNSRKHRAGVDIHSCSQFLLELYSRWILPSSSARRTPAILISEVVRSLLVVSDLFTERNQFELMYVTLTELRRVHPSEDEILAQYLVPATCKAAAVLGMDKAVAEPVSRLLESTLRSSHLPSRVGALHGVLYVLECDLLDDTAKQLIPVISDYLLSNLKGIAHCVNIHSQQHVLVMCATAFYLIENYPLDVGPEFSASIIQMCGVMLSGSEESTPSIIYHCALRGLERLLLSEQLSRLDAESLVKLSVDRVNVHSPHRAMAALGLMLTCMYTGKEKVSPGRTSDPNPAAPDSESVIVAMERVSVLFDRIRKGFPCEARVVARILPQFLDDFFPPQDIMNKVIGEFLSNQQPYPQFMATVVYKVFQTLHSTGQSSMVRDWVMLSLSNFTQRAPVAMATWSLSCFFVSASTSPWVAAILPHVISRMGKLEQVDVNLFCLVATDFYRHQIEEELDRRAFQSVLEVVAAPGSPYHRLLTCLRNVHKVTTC
Pf apPOL inh: Pf-apPOL DNA polymerase inhibition | Recombinant Pf-apPOL, molecular beacon fluorescence, 1.5 h | inhibition, % at 10 µM | 0.25% of 210,000 active | AID 1794808
Large screens that a line does not name were inactive. Cut-off read from the data, not from the text of the source: active = inhibition above about 50%; inactive = the rest.

CCOc1cc(/C=C2\C(=O)ON=C2C)cc(Cl)c1OCc1ccc(F)cc1	mHTT CaM bind 93.0
COc1ccc(C(Nc2ccccn2)c2ccc3ccc(C)nc3c2O)cc1C (centres undefined)	mHTT CaM bind 81.0
CN(C)c1ncccc1C(=O)NC1CCCCC1	none
O=C1c2ccc3ccccc3c2-c2cccc3cccc1c23	none (no result: mHTT CaM bind)
OC(CN1CCN(c2ccccn2)CC1)c1ccc2c(c1)OCO2 (centres undefined)	none
Cc1ccnc(NC(=O)C(NC(=O)C2CCCCC2)C(C)C)c1 (centres undefined)	none
Cc1ccc(C2CC(C(F)(F)F)n3ncc(C(=O)Nc4ccc5c(c4)CCC5)c3N2)cc1 (centres undefined)	none
CCn1c(N2CCC(C(=O)NCc3ccc(OC)cc3)CC2)cc(=O)n(C)c1=O	mHTT CaM bind 57
O=C1/C(=C/c2ccccc2Cl)Sc2ccccc21	none
COc1ccc(OCc2noc(CNC(=O)c3cc(C)oc3C)n2)cc1	none
OC(C#CC1(O)CCCCC1)c1ccco1 (centres undefined)	none (no result: Pf apPOL inh)
CCCN1C(=O)/C(=C\c2nc3ccccc3c(=O)n2-c2ccc(OC)cc2)c2ccccc21	none
O=C(O)C1CSC(c2cc(Br)ccc2O)N1 (centres undefined)	mHTT CaM bind 56.0
CN1CCN(c2cc(N3CCN(S(C)(=O)=O)CC3)ccc2[N+](=O)[O-])CC1	none
O=C1S/C(=C\c2ccc(O)cc2)C(=O)N1c1ccc(O)cc1	mHTT CaM bind 55
Cc1ccc(NC(=O)c2cc3cc(Br)ccc3oc2=O)c(Br)c1	Pf apPOL inh 85.0
CCN(CC)C(=O)CNC(=O)c1nn(-c2ccc(OC)c(Cl)c2)c(=O)c2ccccc12	mHTT CaM bind 56
Cc1ccc(-c2nnc(N3CCC(C(=O)NCc4ccccn4)CC3)o2)cc1	mHTT CaM bind 75.7
COCC(C)(O)CNC(=O)c1ccc2nsnc2c1 (centres undefined)	none
CCCN1CCN(C(=O)C2CCc3sc(C(=O)N(C)C)cc3C2)CC1 (centres undefined)	none
CC(NC(=O)Cc1cc(=O)[nH]c(SCc2cccc(Cl)c2)n1)c1ccccc1 (centres undefined)	none
Nc1ncnc(Nc2ccccc2N=Cc2ccccc2O)c1[N+](=O)[O-]	none
COc1cc(CN2CCc3nc(Nc4ccc5c(c4)OCO5)ncc3C2)ccc1OC(C)C	mHTT CaM bind 82
O=C1N(CN2CCN(c3ccccc3F)CC2)c2ccccc2C12OCCCO2	none
COc1ccc(C(=O)NCCc2c[nH]c3ccccc23)cc1	none
COc1cc(O)c(C(CC(=O)N2CCN(c3ccccc3)CC2)c2ccc3c(c2)OCO3)c(OC)c1 (centres undefined)	mHTT CaM bind 61.8
Cc1ccc2[nH]c3c(c2c1)CCC3O (centres undefined)	mHTT CaM bind 78
CCCCc1ccc(NC(=O)N2CCC(c3cc(N)on3)CC2)cc1	none
O=C1NC(=S)SC1=Cc1ccc(Sc2ccc(Cl)cc2)c([N+](=O)[O-])c1	Pf apPOL inh 69 (no result: mHTT CaM bind)
N#CC1=C(N)Oc2n[nH]c(-c3ccccc3)c2C1c1ccccc1Cl (centres undefined)	none
CCOc1ccc(C(=O)NCc2ccc3[nH]c(C)cc3c2)cc1OCC	none
COCCCNC(=O)c1ccc(C(C)C)cc1	none
O=S(=O)(c1ccc(OC(F)(F)F)cc1)N1CCN(c2nsc3ccccc23)CC1	none (no result: Pf apPOL inh)
COc1cc(Nc2ncc3c(n2)CCN(Cc2ccccc2F)C3)cc(OC)c1	none
O=C(O)CN1C(=O)C(=Cc2ccccc2O)SC1=S	none
N#Cc1nc(COc2ccccc2Cl)oc1N1CCCCC1	none
Cc1cc2nc3c(nc2cc1Cl)-c1ccccc1C3=O	none
CN1CCCc2cc(CCNS(=O)(=O)c3cccs3)ccc21	mHTT CaM bind 51
O=C(Nc1ccc2nc(-c3ccco3)c(-c3ccco3)nc2c1)N1CCOCC1	mHTT CaM bind 76
COc1ccc(OC)c(Nc2ncc3c(n2)CCN(Cc2ccc4c(c2)OCCO4)C3)c1	none
O=C(Cc1c[nH]c2ccccc12)N(CC1CCCO1)C1(C(=O)NC2CCCCC2)CCCCC1 (centres undefined)	mHTT CaM bind 87.0
Cc1nc2c(C(=O)NCCc3ccccc3Cl)c[nH]n2c(=O)c1Cl	mHTT CaM bind 57.0
O=C(Nc1ccc2c(c1)OCCO2)Nc1c[nH]c2ccccc12	none
Cc1ccccc1/C=C1\C(=O)Nc2ccc(F)cc21	mHTT CaM bind 100
O=[N+]([O-])c1cccc(C=Nc2ccc(O)c(-c3nc4ccccc4[nH]3)c2)c1O	mHTT CaM bind 68
Cc1ccc2[nH]c3c(c2c1)CCCC3NCCCOc1ccccc1 (centres undefined)	mHTT CaM bind 100
Cc1ccc(-c2nnc(N3CCC(C(=O)NC4CCCC4)CC3)o2)cc1	none
CCn1ccc2oc(C)c(C(=O)N3CCN(c4cc(C)ccc4C)CC3)c2c1=O	mHTT CaM bind 85
Cc1ccc(NC(=O)N2CCC(N3CCN(Cc4ccccc4)C3=O)CC2)cc1C	none
O=C(CN1C(=O)c2ccccc2S1(=O)=O)N1CCCCCC1	Pf apPOL inh 50.7
COc1ccccc1CNC(=O)C1CCN(c2cncnc2N2CCCCC2)CC1	none
CC1=C(C(=O)Nc2ccc(Cc3ccncc3)cc2)C2(CCCCCC2)OC1=O	none
O=C(Nc1cccc(Cl)c1Cl)c1ccn[nH]1	none
N#CC1=C(N)C(C#N)(C#N)C(c2ccccc2I)C2CCCC=C12 (centres undefined)	none
CCOC(=O)c1ccc(Oc2coc3c(CN4CCCCC4)c(O)ccc3c2=O)cc1	none
CS(=O)(=O)Nc1ccc(Cl)cc1Cl	none (no result: Pf apPOL inh)
O=C(c1cccs1)N1CCN(c2[nH]ncc2-c2ccncc2)CC1	none
Oc1ccc(O)c(C2=NN3C(C2)c2ccccc2OC3c2cccs2)c1 (centres undefined)	mHTT CaM bind 67
COc1ccc(N=C/C=C/c2ccccc2Cl)cc1Cl	mHTT CaM bind 55
O=C(Nc1ccc2nc(-c3ccccn3)c(-c3ccccn3)nc2c1)N1CCOCC1	none
O=C1NC2(CCN(C(=O)c3ccc(F)cc3)CC2)Nc2cc(Cl)ccc21	none
Cn1c(C(=O)N2CCOCC2)cc2c1CCN(Cc1ccccc1)C2	none
O=C1CSC(c2ccccc2)N1c1ccccc1 (centres undefined)	none
O=C1Nc2cc(C(=O)N3CCN(c4ccc(Cl)cc4)CC3)ccc2N2CCCCC12 (centres undefined)	none
O=C(O)c1ccc(NC2=CC(=NS(=O)(=O)c3ccc(Cl)cc3)c3ccccc3C2=O)cc1	mHTT CaM bind 82
NCCNC(=O)c1c(O)c2cccc3c2n(c1=O)CC3	none
N#C/C(=C\c1ccccc1[N+](=O)[O-])c1nc(-c2ccc3c(c2)OCO3)cs1	none
CN1CCN(c2ccc(-c3cccc(NC(=O)c4cccs4)c3)nn2)CC1	none
COc1cc2c(cc1OC)CN(S(=O)(=O)CCCNC(=O)CC1CCCCC1)CC2	none
O=C1OC(c2ccccc2Cl)=N/C1=C/c1ccc([N+](=O)[O-])cc1	none
O=C(Nc1ccncc1)c1c(O)c2cccc3c2n(c1=O)CC3	none
